We go through 50 molecules from PubChem BioAssay AID504339 (National Center for Advancing Translational Sciences (NCATS), 2011).

Out of some 390,000 compounds screened, about 17,000 (4.4%) were called active. About 8% were inconclusive and are not listed. The call rests on the fitted dose curve; in most records, active means well fitted inhibition curve with a large enough effect; inconclusive means small, poorly fitted or top-dose-only effect; inactive means no such curve, though single readings can be large or run the other way. For the sample, actives were picked, then their nearest neighbours and some compounds at random.
On the % scale 0 is the no-effect control and ±100 the full control effect; potency means the concentration at half of the fitted maximal effect.

The target in this experiment is Lysine-specific demethylase 4A (Homo sapiens) (UniProt O75164). The experiment is described as follows: qHTS Assay for Inhibitors of JMJD2A-Tudor Domain. Further: nearly all actives have a fitted effect of over 50% in size. Conditions: AlphaScreen JMJD2A-Tudor / H3K4me3 peptide binding; series mostly up to 114 µM; activity change, negative = inhibition: at the top concentration. The source says: JMJD2A is a jumonji-domain-containing lysine demethylase that uses Fe(II) together with 2-OG to effect oxidative demethylation of histones. Methylation is one of many […] modification that affect epigenetic transcription. […] It is proposed that the functions of JmjD2A binding to the histones, is to maintain marks after they are installed and to spread the modifications by […], establishing a self-propagating cycle for rapid methylation over a large area of chromatin. […] Thus, small molecule targeting of the JMJD2A-tudor domain interaction with its target methylhistone mark is expected to enable sophisticated experiments probing the fine regulatory pathways leading to selective demethylation of a given methyllysine locus based on the methylation state of adjacent histone marks. A quantitative high throughput AlphaScreen has been developed to identify small molecule inhibitors based on a protocol published by NCGC and SGC [4].
Chain of Lysine-specific demethylase 4A (Homo sapiens) (O75164 whole entry, looked up, the tested form may be a part): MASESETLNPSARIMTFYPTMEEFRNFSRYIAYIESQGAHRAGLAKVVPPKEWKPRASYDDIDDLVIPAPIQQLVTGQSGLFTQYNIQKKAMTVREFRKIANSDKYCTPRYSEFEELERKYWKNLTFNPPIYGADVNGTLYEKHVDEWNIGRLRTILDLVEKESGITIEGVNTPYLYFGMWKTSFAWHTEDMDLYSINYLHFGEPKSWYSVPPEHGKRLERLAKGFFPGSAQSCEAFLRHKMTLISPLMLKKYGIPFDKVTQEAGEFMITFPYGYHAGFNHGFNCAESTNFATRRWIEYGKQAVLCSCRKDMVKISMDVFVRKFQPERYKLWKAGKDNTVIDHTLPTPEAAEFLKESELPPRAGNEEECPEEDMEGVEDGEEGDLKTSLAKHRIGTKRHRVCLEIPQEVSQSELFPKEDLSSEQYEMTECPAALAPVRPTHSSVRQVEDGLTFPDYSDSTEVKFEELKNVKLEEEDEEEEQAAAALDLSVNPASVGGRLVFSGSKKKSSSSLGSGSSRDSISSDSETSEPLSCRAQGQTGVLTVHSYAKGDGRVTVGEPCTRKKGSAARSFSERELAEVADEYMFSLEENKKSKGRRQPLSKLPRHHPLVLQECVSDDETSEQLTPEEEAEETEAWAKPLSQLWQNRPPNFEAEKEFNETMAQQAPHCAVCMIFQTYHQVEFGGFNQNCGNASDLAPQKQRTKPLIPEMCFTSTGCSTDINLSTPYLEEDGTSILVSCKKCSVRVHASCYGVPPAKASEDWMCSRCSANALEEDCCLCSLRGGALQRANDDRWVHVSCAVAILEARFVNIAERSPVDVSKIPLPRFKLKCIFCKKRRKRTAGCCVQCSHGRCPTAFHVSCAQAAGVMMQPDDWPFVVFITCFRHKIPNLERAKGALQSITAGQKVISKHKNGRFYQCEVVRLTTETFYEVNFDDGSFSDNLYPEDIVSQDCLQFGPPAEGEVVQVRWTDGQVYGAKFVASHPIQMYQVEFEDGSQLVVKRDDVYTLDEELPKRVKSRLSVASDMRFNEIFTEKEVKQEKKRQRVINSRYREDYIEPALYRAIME
Although AlphaScreen has significant advantages with its utility in a variety of epigenetic target assays, the primary screening data provided in this deposition should be used with caution due to the prevalence of screening artifacts. The top compound concentration tested was high (>100uM) in this assay, which increases number of actives and potential artifacts. An AlphaScreen counterscreen is highly recommended to be run against any putative actives to eliminate non-specific artifacts. Alternatively, one can use other AlphaScreen assays in PubChem to filter out promiscuous hits.
[1] Lee, J. et al. Distinct binding modes specify the recognition of methylated histone H3K4 and H4K20 by JMJD2A-tudor. Nat Struct Mol Biol. 15(1); 109-11. 2008. PMID: 18084306
[2] Yasgar, et al. Compound Management for Quantitative High-Throughput Screening. JALA. 2008 Apr;13(2):79-89. PMID: 18496600
[3] Inglese, et al. Quantitative high-throughput screening: a titration-based approach that efficiently identifies biological activities in large chemical libraries. Proc Natl Acad Sci. 1;103(31):11473-8. 2006. PMID: 16864780
[4] Quinn et al. A homogeneous method for investigation of methyl-dependent protein-protein interactions in epigenetics. Nucleic Acids Res., 38(2):e11. 2010. PMID: […]
[5] Baell,Holloway. New substructure filters for removal of pan assay interference compounds (PAINS) from screening libraries and for their exclusion in bioassays. J Med Chem. 53(7):2719-40. 2010. PMID: 20131845
NIH Molecular Libraries Probe Production Network [MLPCN]
NIH Chemical Genomics Center [NCGC]
Structural Genomics Consortium (SGC)
To each well of a 1,536w plate, 2ul of JMJD2A-Tudor (final 100nM) and 1ul biotinylated histone peptide methylated at Lys4 [b-H3(1-18)K4me3] (final 50nM) were added in 1x PBS buffer, pH 7.4, containing 0.01% Tween-20, using a nanoliter dispenser. Formation of a protein-peptide complex proceeded at room temperature for 30 min. A Kalypsys pin-tool transferred 23nl of library compound solution in DMSO to each well. Following a 30 min incubation of the protein-peptide complex with compounds at room temperature, a mixture of 40 µg/mL each streptavidin-coated donor and nickel chelate acceptor AlphaScreen beads (final 10 µg/mL) was added in a 1ul dispense for a final volume of 4ul, followed by a brief centrifugation (1000 rpm, 1 min). Plates were incubated protected from the light for 20 min at room temperature. Microplates were then read on an EnVision multilabel plate reader using the 1,536 plate HTS AlphaScreen aperture (excitation time 80 ms, measurement time 240 ms).
In general terms: qHTS replaces the single test concentration by a dilution series.
Consider `Cc1cccc(C(=O)NCCc2nc3ccccc3n2Cc2ccccc2Cl)c1`, for which the “activity change, negative = inhibition” value is 1.68% (inactive). Still for that read-out and setting: in the case of `Cc1ccc(Cl)cc1N(C)C(=O)C1CCCN(c2ncnc3onc(-c4ccc(F)cc4)c23)C1` (stereo not given) it was -19.4% (inactive); in that of `Cc1cc(C)c(-c2n[nH]c3c2C(c2ccccc2F)N(CCO)C3=O)c(O)c1` (stereo not given), -1.26% (inactive). Still for that read-out and setting: in the case of `CCOc1ccc(-n2c(SCC(=O)NCc3ccccc3)nc3n[nH]c(C)c3c2=N)cc1` it was -6.09% (inactive). Take `COc1ccccc1/C=N/N1CCN(Cc2ccccc2Cl)CC1`: the Potency was 44.7 µM (active). Turning to `CCOC(=O)c1[nH]c(C)c(CCC(=O)NCc2ccccc2C)c1C`, the “activity change, negative = inhibition” value was -30.2% (inactive). On the same count and under the same terms, in the case of `CC(C(=O)O)n1cnc2sc3c(c2c1=O)CCCC3` (stereo not given) it was -9.79% (inactive).

Turning to `CCOc1ccc(S(=O)(=O)N2CCCCCC2)c2ccccc12`, the “activity change, negative = inhibition” value was 23.2% (inactive). Regarding `COc1ccc(Br)cc1/C=N/Nc1ccc(S(=O)(=O)Nc2ccccc2C(=O)O)cc1[N+](=O)[O-]`, the Potency was 17.8 µM (active).

Consider `Cc1ccc2[nH]cc(CCNC(=O)C3CCCCC3)c2c1`, for which the “activity change, negative = inhibition” value was -6.31% (inactive). The same measure, in the same setting: in the case of `Cc1c(NS(=O)(=O)c2ccc(Cl)cc2)c(=O)n(-c2ccccc2)n1C` it was 9% (inactive); in that of `CCc1ccc(NC(=O)CSc2nc3c([nH]c4ccccc43)c(=O)n2-c2cccc(OC)c2)cc1`, -27.7% (inactive); in that of `Cc1cc(C(=O)Nc2cccc(C(F)(F)F)c2)c2c(C)nn(-c3cccc(F)c3)c2n1`, 20.1% (inactive).

Take `CN1CCN(c2oc(-c3ccc(COc4ccc(Cl)cc4)o3)nc2C#N)CC1`: the Potency was 39.8 µM (active).

In the case of `O=C1c2cccc3cccc(c23)C(=O)N1CCCCCc1n[nH]c(=S)o1`, the Potency was 89.1 µM (active). Take `COc1cccc(Cn2c(CNS(=O)(=O)c3ccc(Cl)s3)nc3cccnc32)c1`: the “activity change, negative = inhibition” value was -25.2% (inactive). Still for that read-out and setting: in the case of `CCC(C)(C)NC(=O)C(c1ccc(OC)cc1)N(C(=O)CCC(=O)Nc1cc(C)on1)c1ccc(OC)cc1OC` (stereo not given) it was -17.6% (inactive). In the case of `S=c1[nH]ccn1-c1ccc(Cl)cc1`, the Potency is 10 µM (active). Consider `CCc1nc(NCCO)c(C#N)c2c1CCCC2`, for which the “activity change, negative = inhibition” value is -15% (inactive).

With `Cc1ccc2c(c1)c1c(c(=O)n(-c3ccccc3)c(=O)n1CC(=O)c1ccc(Cl)cc1)n2C`, the “activity change, negative = inhibition” value is -6.21% (inactive). For `CCOC(=O)c1ccc(NC(=O)C2CC(=O)Nc3nc4ccccc4n32)cc1` (stereo not given), the “activity change, negative = inhibition” value is -10.3% (inactive). Still for that read-out and setting: in the case of `Cc1ccc(-c2cnc(C3CC3)o2)cc1S(=O)(=O)Nc1cccc(C)c1C` it was -26.8% (inactive). As for `O=C(O)c1ccc(Cn2cnc3c(=S)nc[nH]c32)cc1`, the Potency was 3.55 µM (active). For the molecule `COc1ccccc1CNC(=O)C(=O)NCC(c1cccs1)S(=O)(=O)c1cccs1` (stereo not given), the “activity change, negative = inhibition” value is -17.5% (inactive).

Consider `O=C(C1=C(O)C(=O)N(c2ncccn2)C1c1cccs1)c1ccco1` (stereo not given), for which the Potency is 20 µM (active).

`N#Cc1ccccc1-n1c(N)c(C(=O)N2CCCC2)sc1=S`: the Potency is 56.2 µM (active). Turning to `O=C(Nc1nnc(S(=O)(=O)N2CCCCCC2)s1)c1cccc(Br)c1`, the “activity change, negative = inhibition” value was -17.2% (inactive). Still for that read-out and setting: in the case of `CCOC(=O)c1cccc(NC(=O)c2cc(CN3CCCC3)on2)c1` it was -11.3% (inactive); in that of `CN(C)c1ccc(C2N(C)C(=O)c3ccccc3N2C)cc1` (stereo not given), -33.6% (inactive). On to `COc1ccc(C)cc1NC(=O)C(=O)NCCc1sc(-c2cccc(C)c2)nc1C`, for which the “activity change, negative = inhibition” value was -6.13% (inactive). Same read-out and setting: in the case of `CCN1CCN(C(c2ccc(C)cc2)c2c(O)cc(C)n(Cc3ccco3)c2=O)CC1` (stereo not given) it was -20.5% (inactive).

For `CSc1ccc(NC(=O)Cn2nnnc2-c2ccccc2F)cc1`, the “activity change, negative = inhibition” value is -16.4% (inactive). The same measure, in the same setting: in the case of `Cc1cc(/C=N/n2cnnc2)c(C)n1-c1ccc2ncccc2c1` it was -26.6% (inactive); in that of `COc1ccc(-c2nn3c(=O)cc(CN4CCN(C(=O)c5ccc(OC)c(OC)c5)CC4)nc3s2)cc1`, -11.7% (inactive); in that of `COc1ccc(-c2c3c(=O)n(C)c(=O)n(C)c3c3c(C)nc4ccccc4n23)cc1`, -2.41% (inactive). The same measure, in the same setting: in the case of `CCOc1ccc(NC(=O)C(=O)NCCc2csc3nc(-c4ccccc4F)nn23)cc1` it was -16% (inactive). For the molecule `Cc1cccc(CNC(=O)c2cnc3sc(N4CCCCC4)nn3c2=O)c1`, the “activity change, negative = inhibition” value was -12.3% (inactive). For the molecule `COc1ccc(C(=O)c2c(C)c(CCC#N)n3ccccc23)c(OC)c1`, the Potency is 35.5 µM (active). On the same count and under the same terms, in the case of `COc1ccc(C2C(C#N)=C(N)Oc3n[nH]c(C)c32)cc1CN1CCN(c2ccc(F)cc2)CC1` (stereo not given) it was 44.7 µM (active).

For `COc1ccc(NC(=O)CSC2=Nc3ccccc3C3=NC(CC(=O)NCc4ccccc4OC)C(=O)N23)cc1Cl` (stereo not given), the “activity change, negative = inhibition” value was -8.22% (inactive). For `Cc1cc2c(cc1C)N(C(=O)CN1C(=O)c3ccccc3C1=O)C(C)(C)c1ssc(=S)c1-2`, the Potency is 39.8 µM (active).

Take `COc1ccc(-c2nn(-c3ccccc3)cc2CN2CCCO2)c(F)c1`: the “activity change, negative = inhibition” value is -26% (inactive). The same measure, in the same setting: in the case of `COc1ccc(C)cc1Nc1nc2ccccc2c2nnc(C)n12` it was -0.685% (inactive); in that of `COC(=O)c1ccccc1S(=O)(=O)Nc1ccc(OC)cc1`, -26.2% (inactive). In the case of `O=C1C(=O)N(CCN2CCOCC2)C(c2cccc(Cl)c2)/C1=C(/O)c1ccc2c(c1)OCO2` (stereo not given), the “activity change, negative = inhibition” value was -16.7% (inactive). Still for that read-out and setting: in the case of `Cc1nnc(SCC(=O)NNC(=O)c2ccc(Cl)cc2)n1CC1CCCO1` (stereo not given) it was -2.01% (inactive); in that of `O=C(CSc1ncc(CO)n1Cc1ccc(Cl)cc1)NCc1ccc(F)cc1`, -18.5% (inactive). Turning to `CCOC(=O)c1ccc(NC(=O)Cn2cc(S(=O)(=O)Cc3ccccc3F)c3ccccc32)cc1`, the “activity change, negative = inhibition” value is -14.9% (inactive). The same measure, in the same setting: in the case of `O=C1Cc2cc(S(=O)(=O)Nc3ccc(OC(F)(F)F)cc3)cc3c2N1CCC3` it was -14.3% (inactive).

For `CN(CC#CCC(c1ccccc1)c1ccccc1)C(C)(C)C`, the “activity change, negative = inhibition” value was -24.1% (inactive).
